Many of the other results were omitted from the sample, so hits are more common in it than they were.
ALR inh: human ALR oxidase inhibition via reduced H2O2. inhibition, % (no concentration beside the values). AID 485317. actives 3.8% (n = 290,000). purified ALR, DTT oxidation, H2O2 HRP-luminol luminescence;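 active = mean replicate inhibition above about 79%, with every replicate also reaching it, limit read from the data; inconclusive = only one of the two criteria met; inactive = mean below limit and not every replicate reaching it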
NPR1 activator: GC-A (human) enzyme activation; P16066; HEK293 GC-A cells, cGMP TR-FRET, EC30 ANP; 0% at EC30 ANP, 100% saturating ANP; activation, % at 10 µM; actives 0.14% (n = 370,000); in the data active = activation above about 40%
Target sequence (P16066 whole entry, looked up): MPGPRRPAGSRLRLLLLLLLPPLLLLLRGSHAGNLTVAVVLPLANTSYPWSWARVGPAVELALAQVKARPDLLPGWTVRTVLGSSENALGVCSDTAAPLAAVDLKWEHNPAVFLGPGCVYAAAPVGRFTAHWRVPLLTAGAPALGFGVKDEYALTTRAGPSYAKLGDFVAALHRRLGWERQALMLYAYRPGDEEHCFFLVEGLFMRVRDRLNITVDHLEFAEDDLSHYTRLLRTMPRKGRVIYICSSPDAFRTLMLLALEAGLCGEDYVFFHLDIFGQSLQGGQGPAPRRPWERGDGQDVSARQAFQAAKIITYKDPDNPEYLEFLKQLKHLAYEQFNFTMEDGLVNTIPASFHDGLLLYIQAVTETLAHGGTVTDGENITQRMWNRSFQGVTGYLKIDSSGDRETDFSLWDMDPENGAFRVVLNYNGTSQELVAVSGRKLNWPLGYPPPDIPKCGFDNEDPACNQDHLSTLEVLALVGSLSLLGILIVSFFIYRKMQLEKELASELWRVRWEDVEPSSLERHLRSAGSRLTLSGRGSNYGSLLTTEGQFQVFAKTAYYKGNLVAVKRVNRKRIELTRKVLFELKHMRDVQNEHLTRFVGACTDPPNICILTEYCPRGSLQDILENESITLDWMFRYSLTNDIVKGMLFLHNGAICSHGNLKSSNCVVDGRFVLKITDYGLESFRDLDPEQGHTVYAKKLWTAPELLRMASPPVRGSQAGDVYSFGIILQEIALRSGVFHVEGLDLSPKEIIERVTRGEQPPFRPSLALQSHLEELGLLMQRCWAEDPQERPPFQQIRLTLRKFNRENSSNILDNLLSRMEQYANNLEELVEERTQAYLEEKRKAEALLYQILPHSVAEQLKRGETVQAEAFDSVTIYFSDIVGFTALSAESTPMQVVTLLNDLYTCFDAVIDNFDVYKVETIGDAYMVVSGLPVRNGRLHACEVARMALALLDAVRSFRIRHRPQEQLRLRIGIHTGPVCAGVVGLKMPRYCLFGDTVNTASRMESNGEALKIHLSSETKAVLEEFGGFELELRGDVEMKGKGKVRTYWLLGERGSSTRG
GC-B act: GC-B (human) receptor activation; actives 0.11% (n = 370,000); activation, % at 10 µM; HEK293-GC-B cells, CNP EC30, cGMP TR-FRET; 0% at EC30 CNP, 100% saturating CNP; P20594; AID 1920062;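 active = activation at 10 µM reaching about 35% in either raw or pattern-adjusted values, limit read from the data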
HDAC3 inh: human HDAC3 inhibition; O15379; recombinant HDAC3, fluorogenic peptide/trypsin coupled, fluorescence; inhibition, % at 8.3 µM; actives 0.15% (n = 320,000); AID 2718; in the data active = inhibition above about 26%, passing the limit was not always enough; inconclusive = no clear call, values can overlap the other calls
* marks the source's active call; other numbers are inactive results; i = inactive; ? = inconclusive; . = no result given.

SMILES	ALR inh	NPR1 activator	GC-B act	HDAC3 inh
COc1ccccc1CNS(=O)(=O)CCNCc1ccco1	.	4	-4	.
COc1ccc2[nH]c(=S)[nH]c2c1	98*	2	4	0
O=C(N/N=C/C=C/c1ccccc1)c1ccncc1	-5	-6	2	4
CC(C)COn1c(=S)[nH]c2ccccc2c1=O	97*	-3	-5	2
Cc1ccccc1-c1nc2c3ccccc3nc(=S)n2[nH]1	.	2	0	?
COc1ccc(-c2n[nH]c(=S)n2Cc2ccco2)cc1	97*	-4	3	2
COc1ccc(-c2cc(CN3C(=O)c4ccccc4C3=O)on2)cc1	-3	4	0	-8
CCCCOc1ccc(-c2c(C#N)c(N)[nH]c(=S)c2C#N)cc1	88*	4	1	-2
CCOC(=O)C(=O)NNc1ccc(F)cc1	99*	5	4	-1
Cc1ccc(OCCC(=O)OCC(=O)NC2CCS(=O)(=O)C2)cc1 (centres undefined)	1	0	4	-14
COc1ccc(NC(=O)CSc2nc3sc4c(c3c(=O)n2-c2ccc(OC)cc2)CCN(C)C4)cc1	98*	13	-6	21
N#Cc1ccc(NC(=O)COC(=O)CSc2nnc(-c3ccc(Cl)cc3)o2)cc1	-5	62*	-10	2
CC(C)(C)NC(=O)C(c1ccc(C#N)cc1)n1c(=O)c(-c2cc3ccccc3[nH]2)nc2ccccc21 (centres undefined)	.	1	0	.
CCOc1ccc(NC(=O)N(CCN2CCOCC2)Cc2ccc3c(c2)CCCN3CC)cc1	100*	-8	4	-5
Oc1ccc(N=Nc2ccccc2)cc1	99*	4	1	9
O=C(Nc1ccc(Cl)cc1)C1CCCN(S(=O)(=O)c2cnc[nH]2)C1 (centres undefined)	96*	-1	-3	-8
Cc1oc(-c2ccccc2Cl)nc1CS(=O)CC(=O)NCCc1ccccc1 (centres undefined)	99*	-3	2	3
CNc1nc(N)c(C(=O)C(C)(C)C)s1	99*	8	-3	1
O=S(=O)(c1ccc(Cl)c(NC(=S)N/N=C/c2c(F)cccc2F)c1)N1CCOCC1	-2	4	3	0
CC(C)(C)c1nnc2sc(SCC(=O)N3CCc4ccccc43)nn2c1=O	i	1	5	-4
COc1cc(/C=N/NC(=O)C2(O)c3ccccc3-c3ccccc32)ccc1O	99*	-3	0	5
O=C(O)c1cccc(N/N=C(\N=Nc2ccccc2)c2ccccc2)c1	98*	-4	-1	13
COCCOC(=O)C1=C(C)NC2=C(C(=O)CCC2)C1c1ccc(N(C)C)cc1 (centres undefined)	100*	-6	-1	-5
CC(CNC(=O)C(=O)NC(C)CCc1ccccc1)Cc1ccccc1 (centres undefined)	-7	-2	1	4
CC1(C)CC(=O)C2=C(C1)OC(=O)CC2c1cccs1 (centres undefined)	-2	4	3	-1
SMILES	ALR inh	NPR1 activator	GC-B act	HDAC3 inh
CCC(C(=O)Nc1ccc2c(c1)OCCO2)n1c(=O)[nH]c2ccccc2c1=O (centres undefined)	-3	-3	-2	1
Cc1ccc(C(=O)CSC2=C(C#N)C(c3ccco3)CC(=O)N2)c(C)c1 (centres undefined)	92*	-4	-2	5
CCC(c1nnnn1C1CCCC1)N1CCN(c2cccc(OC)c2)CC1 (centres undefined)	98*	1	-2	-6
CCN(CC)S(=O)(=O)c1ccc(NC(=O)COC(=O)c2ccc(-n3nc(C)cc3C)cc2)cc1	-3	-2	-1	12
c1ccc(CN(CC2=NCCN2)c2ccccc2)cc1	3	-21	-19	0
O=C(Cc1ccccc1)NCC(=O)N1CCC1	1	-1	0	-3
CC(C)(CO)CNC1CCCN(C2Cc3ccccc3C2)C1 (centres undefined)	.	1	3	2
N#C/C(=C\c1ccccc1[N+](=O)[O-])C(=O)NC1CCCCC1	19	8	2	-12
COC(=O)C[C@H]1CC[C@@H](NS(=O)(=O)c2ccc(C)cc2)[C@@H](CO)O1	.	4	4	.
CCOc1cc(/C=N/Nc2nn3cnnc3c3ccccc23)ccc1O	82*	-2	-3	.
Cc1ccc(N2CCN(CC(O)COc3ccccc3)CC2)cc1 (centres undefined)	95*	5	1	-4
CSc1nc(O)c(Nc2ccccc2)c(=O)[nH]1	.	-5	1	.
Cc1ccc(O)c(-c2cc(C(F)(F)C(F)F)[nH]n2)c1	98*	0	5	12
CN(C)c1ccc(/C=C2\CCCCC2=O)cc1	91*	2	-1	13
CNC(=S)NNC(=O)c1sc2cc(C(F)(F)F)cnc2c1-c1cccnc1	88*	6	-2	3

Screens deposited in PubChem BioAssay by several laboratories.
